From PubChem BioAssay AID1508600 (Functional Genomics Laboratory (NCATS/FGL), 2020) come the findings set out here.

Among all 53,000 sequences or so, about 3,700 (7%) were called active.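 How the source made its calls: active means gene knockdowns whose robust z-score for IL-1 alpha signal is at least 2 or at most -2, so actives lie on both sides; inactive means the rest.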 The entries come from a sample that favours actives as a whole.

A short description of this experiment: Components of the Cytosolic LPS Sensing Pathway: Gene Identification via Genome-wide siRNA Screen.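 Further: robust z of the log signal after scaling to non-targeting control siRNA wells of the plate.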 To be noted: RAW264.7 macrophages, IL-1a HTRF, actives lie on both sides, screened at 100 nM (by protocol), cells primed 5 h with Pam3CSK4 first. In a few lines:
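Three distinct siRNAs per gene were tested singly at 100 nM in RAW264.7 macrophages. Following Pam3CSK4 priming and 24 hour LipidA transfection, IL-1a secretion was read by HTRF.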
A general note: In TR-FRET formats the signal depends on donor and acceptor labels being close together.
With GGAUCUGACACACAUGAUCTT against Med16, the z-score is 2.3 (active).
The result for GGACUGACUCUUUUUUAACTT against Uba3 reads -0.697 (inactive).
Take GCGCAGGAUGAGAAGUUCUTT against Slc43a3: the z-score was 3 (active).
On to GCGCGACCUUCGAAUGUAATT against Rnf5, for which the z-score is -0.834 (inactive).
With GGCUUGCUGAUUAAAGAUGTT against Strbp, the z-score was -0.544 (inactive).
The same measure for CCAUCACGGAUAAUCAUCGTT against 4931417E11Rik: -1.65 (inactive).
Take GGGAAAAAGAGCUUUUAGCTT against Helt: the z-score is -0.552 (inactive).
On to GGUACUCACAUCUCCAAAGTT against Zfp948, for which the z-score was -0.881 (inactive).
Take CCAAGUUUUCAAAACAAACTT against Aqp3: the z-score was -0.0587 (inactive).
The result for GGAUGCAUGGCUCAAUAUUTT against Olfr1164 reads 2.01 (active); that for GGCUGUGACUCUGGAUUUGTT against Bdh1, -0.985 (inactive); that for GCCUAUCUGUGACUGACCUTT against LOC433501, -0.171 (inactive).
The same measure for GGAACAGGACAAUGACAGUTT against Gzme: 1.43 (inactive); for CGCUCCAUUGCUCAGUAUUTT against Vtn: 1.63 (inactive).
As for GGCUGCUUUCUGAUGGUCATT against Marchf3, the z-score was 0.595 (inactive).
On to GGGCAAGACUUAAUUUUGGTT against Dppa1, for which the z-score is -0.36 (inactive).
In the case of GGACAAGCUGAAGACGCACTT against Zfp64, the z-score is 3.03 (active).
The result for GGUAAAAUUCCAGAGUUGUTT against Serpinb9 reads -0.412 (inactive).
For the sequence CCUACUCCACGGGUAUUUUTT against 1700065D16Rik, the z-score was -0.331 (inactive).
For GCAACAGUGAAAUAGCACATT against Krit1, the z-score was 0.179 (inactive).
On to “GGAAAUGCAGUUGUGAAUGTT against Rab4a”, for which the z-score was -2.03 (active).
The result for GGAAAGCAAGUCGUAAGCCTT against Mrps10 reads -0.755 (inactive); that for “GGAAAAUGUUUUACCAAUGTT against Rspry1”, -0.102 (inactive).
GGGUAGUUAUGACUAAAUUTT against Etl4: the z-score is 1.31 (inactive).
Consider “GCAAUCACCAAAUCACUAGTT against Fstl1”, for which the z-score was -0.123 (inactive).
Take GGUGGACAAGCAAGUCUAGTT against Ube2o: the z-score was 1.97 (inactive).
The result for CGAGACAGUUUCCAUAGCGTT against Spen reads -0.271 (inactive); that for GGUACACUAUGAGGUCUGCTT against Traf2, 2.07 (active).
On to CCUACUACAUCCGCUACUGTT against Apba2, for which the z-score was -0.366 (inactive).
For the sequence GGUUAUAGGAAGGAAUUGCTT against Krt90, the z-score was 2.58 (active).
In the case of CCACAUGAACAAUUUGGGCTT against Rpl9, the z-score is 0.0288 (inactive).
The same measure for GGACACUGUACAGAAGCUGTT against Asb18: -2.31 (active); for GGCCAGAUGACCUUGUCAUTT against Sult1e1: -1.23 (inactive); for GGCUUGAUCAUGACUUAAATT against Armc8: 0.638 (inactive).
The same measure for GGACAAUGCUAAUGAGACCTT against Gcsam: -0.176 (inactive).
On to CCAAAUAUCACACACCCGATT against Fam187a, for which the z-score is 0.798 (inactive).
GGAAAAAUUGAAGUUGAUCTT against Iqcj: the z-score is -1.35 (inactive).
In the case of “GCUACUAAACAGGGUGUGATT against Gpsm3”, the z-score was -2.42 (active).
As to GAUGUGUUAACUACACCGATT against Pyy, the z-score is 0.983 (inactive).
Regarding GGCAUAGUGAAUUUAGUCUTT against Iqub, the z-score is 0.526 (inactive).
Turning to GGUGGAGUUUCUCAAAAGCTT against Kcnc3, the z-score is 0.0264 (inactive).
Turning to “GGUUAUUCAAAAAUGCAACTT against Rcor1”, the z-score is -0.559 (inactive).
The result for “CCAUAGGUAUCAUUGCAAGTT against Tas2r139” reads -2.16 (active); that for GGAGUUUAUGAAAUUCAACTT against Fcgrt, 1.34 (inactive).
For GGUUGCACUCAUCUUAAAATT against Zfp9, the z-score is 1.59 (inactive).
The result for GGAAGAGAAACGACAAAAUTT against Olfr293 reads 1.46 (inactive); that for GGUGAAGAAAGCACUAGUUTT against Olfr979, -0.873 (inactive).
Take GAGAAGAAAAAAUGCAGUGTT against Olfr825: the z-score is 0.0375 (inactive).
Take GCAGUUCCCAUAGUUUUCUTT against Il1r2: the z-score is 6.07 (active).
Turning to CCCACAAGUUUCAUCUGACTT against Aknaos, the z-score was -0.164 (inactive).
As for CGCAGAUGAUUAAGUUGGUTT against Olfr1000, the z-score is 0.961 (inactive).
The result for CUACUUCGAGAACAUGGGUTT against Tpgs1 reads -0.749 (inactive).
In the case of GGAGAAGCCAAAAGAAUGCTT against Xrn2, the z-score is -0.76 (inactive).
The same measure for GGCACACAGUUUUGUACAUTT against Nfat5: 2.25 (active); for GCAUCAUGGUCACAAAUGGTT against Ncr1: -0.613 (inactive); for GCUCAUGUAUGUGAAUUUGTT against Ptx3: -1.25 (inactive).
The same measure for GGAUCCUGGUCCAAACUUUTT against Atraid: -1.52 (inactive); for CCUGUAGGGCUUUUUGAAATT against Mex3a: 0.843 (inactive); for GACUACAAAGGAGAGCAAATT against Igfbp6: 2.07 (active).
Take CGGACAGAUACAAUAGCUATT against Zc3h4: the z-score was -1.53 (inactive).
With GCUACUGUGUCGGUCACAUTT against Olfr514, the z-score was 0.753 (inactive).
As for GGCUGUGCGUGUUACAAAATT against Erlin1, the z-score was 0.501 (inactive).
For GGAAGAUUUGGAAAAUGGATT against Dph3, the z-score was -2.19 (active).
The result for GGAACUGCCAUUGUAUGGGTT against Myo1g reads -0.568 (inactive); that for GGUUUUUGUCCCAUCUUGGTT against Zc3h12d, 0.228 (inactive).
Take GCAGAGACUCCAAAGCUCATT against Chd4: the z-score was -2 (active).
Consider GGUGAACAGUUGAUUUCAUTT against Smim10l2a, for which the z-score is 1.48 (inactive).
For the sequence GGAUGAAGAACUGAAAUCUTT against Unc13b, the z-score is 0.167 (inactive).
